# Reference: PubChem BioAssay (EPA / NIEHS)
# Several values for one entry are separate records, joined by “and”; a condition that tells them apart may be missing. Equal values may be shown once. Inconclusive results are not listed. Some structures have more than one record in an assay (separate samples or runs), and their calls can disagree. Activity calls are given as the source filed them. Rule for the calls: active = hit-call score of the fitted dose curve at least 0.9, where 1 is the maximum; inconclusive = response in the unintended direction; inactive = score below 0.9.
# What was measured:
# [1] = ATG_XTT_Cytotoxicity: Cytotoxicity Assessment in the Attagene TRANS-FACTORIAL HepG2 Assay (AID 2283584);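 for AC50: cells exposed to compound for 24 h before reading; active means loss of viability signal versus DMSO baseline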
# Summary of the method: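 Viability endpoint from XTT after 24 h chemical exposure of reporter-transfected human HepG2 liver cells; signal loss fitted relative to DMSO negative control.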
# [2] = TOX21_p53_BLA_p2_viability: Viability Assessment in the Tox21 HCT-116 p53 Agonism Beta-lactamase Assay, Phase 2 (AID 2283591);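 note: compound exposure lasted 16 h at 37 °C; actives lower the ATP signal meaning cytotoxicity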
# Summary of the method: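 HCT116 p53-bla cells, 4000/well, dosed after 5 h plating (217-fold dilution of DMSO stocks) and incubated 16 h at 37C. Viability taken as cellular ATP by CellTiter-Glo luminescence after 30 min RT; signal loss marks cytotoxicity.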
# [3] = biological target: Cellular tumor antigen p53 (Homo sapiens) (UniProt P04637); assay: TOX21_p53_BLA_p2_ratio: Tox21 HCT-116 p53 Agonism Beta-lactamase Assay, Ratio, Phase 2 (AID 2283592)
# Cellular tumor antigen p53 (Homo sapiens), sequence (P04637 whole entry, looked up): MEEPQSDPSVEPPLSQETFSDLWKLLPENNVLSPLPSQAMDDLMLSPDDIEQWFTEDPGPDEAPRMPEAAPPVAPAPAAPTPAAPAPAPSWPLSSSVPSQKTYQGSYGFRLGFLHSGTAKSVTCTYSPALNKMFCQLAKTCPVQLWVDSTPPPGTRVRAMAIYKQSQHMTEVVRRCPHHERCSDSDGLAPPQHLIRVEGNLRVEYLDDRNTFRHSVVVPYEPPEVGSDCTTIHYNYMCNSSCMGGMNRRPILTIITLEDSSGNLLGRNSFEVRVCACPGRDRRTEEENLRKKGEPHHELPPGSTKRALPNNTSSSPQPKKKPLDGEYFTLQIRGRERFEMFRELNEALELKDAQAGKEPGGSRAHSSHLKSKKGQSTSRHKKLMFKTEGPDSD
# Summary of the method: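 Gain-of-signal p53 agonism was scored from the beta-lactamase FRET ratio (460/530 nm, 405 nm excitation) in HCT116 cells treated 16 h at 37C, 5% CO2, with DMSO serving as negative control and baseline.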
# [4] = TOX21_p53_BLA_p3_viability: Viability Assessment in the Tox21 HCT-116 p53 Agonism Beta-lactamase Assay, Phase 3 (AID 2283593);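 note: cells exposed to compound for 16 h before reading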
# Summary of the method: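 HCT116 cells, 4000/well, dosed 5 h after plating by pin transfer (217-fold dilution from DMSO stock) and incubated 16 h at 37C, 5% CO2. Viability read as ATP luminescence with CellTiter-Glo after 30 min at room temperature.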
# [5] = biological target: Cellular tumor antigen p53 (Homo sapiens) (UniProt P04637); assay: TOX21_p53_BLA_p3_ratio: Tox21 HCT-116 p53 Agonism Beta-lactamase Assay, Ratio, Phase 3 (AID 2283596)
# Summary of the method: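 HCT116 p53-bla cells (4000/well) given compound in DMSO (217-fold dilution) after 5 h, incubated 16 h at 37C. CCF4-AM substrate 2 h at room temperature; 460/530 nm emission ratio, gain fitted against DMSO.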
# [6] = TOX21_p53_BLA_p4_viability: Viability Assessment in the Tox21 HCT-116 p53 Agonism Beta-lactamase Assay, Phase 4 (AID 2283597);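 note: hits lower the luminescence signal meaning cytotoxicity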
# Summary of the method: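 Following a 16 h exposure at 37C, the treated HCT116 wells were first read for the FRET ratio. They were then lysed with CellTiter-Glo, and ATP luminescence was recorded after 30 min at room temperature.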
# [7] = biological target: Cellular tumor antigen p53 (Homo sapiens) (UniProt P04637); assay: TOX21_p53_BLA_p5_ratio: Tox21 HCT-116 p53 Agonism Beta-lactamase Assay, Ratio, Phase 5 (AID 2283599)
# Summary of the method: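 HCT-116 p53-bla cells (4000/well) plated 5 h, dosed with compound (217-fold DMSO dilution) for 16 h at 37 C; CCF4-AM substrate 2 h at room temperature. Activity is the 460/530 nm emission ratio (405 nm excitation), fitted in gain-of-signal direction versus DMSO.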
# [8] = TOX21_p53_BLA_p5_viability: Viability Assessment in the Tox21 HCT-116 p53 Agonism Beta-lactamase Assay, Phase 5 (AID 2283600)
# Summary of the method: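 After the 460/530 nm beta-lactamase measurement, the wells received an ATP-detection luciferase reagent; signal was read 30 min later at RT. Compound treatment lasted 16 h on cells pre-incubated 5 h post-seeding.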
# [9] = biological target: Cellular tumor antigen p53 (Homo sapiens) (UniProt P04637); assay: TOX21_p53_BLA_p4_ratio: Tox21 HCT-116 p53 Agonism Beta-lactamase Assay, Ratio, Phase 4 (AID 2283601)
# Summary of the method: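 HCT-116 p53 beta-lactamase reporter cells (4000/well) preincubated 5 h, then compound (217-fold dilution of DMSO stock) for 16 h at 37C. CCF4-AM substrate added 2 h at room temperature; 460/530 nm emission ratio fitted upward versus DMSO.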
smiles,measurement,setting,value
CC1(C)CCC(Cc2ccc(Cl)cc2)C1(O)Cn1cncn1 (stereo unspecified),outcome,[1],inactive
ClC1=C(Cl)[C@]2(Cl)[C@@H]3[C@@H](Cl)[C@@H](Cl)C[C@@H]3[C@@]1(Cl)C2(Cl)Cl,outcome,[1],inactive
Clc1nc(Cl)nc(Cl)n1,outcome,[1],inactive
same,outcome,[2],inactive
same,outcome,[3],inactive
same,outcome,[4],inactive
same,outcome,[5],inactive
same,outcome,[6],inactive
same,outcome,[7],inactive
same,outcome,[8],inactive
same,outcome,[9],inactive
CCc1ccccc1C,outcome,[1],inactive
O=Cc1cccc(Oc2ccccc2)c1,outcome,[1],inactive
C[C@H]1CCCC(=O)CCC/C=C/c2cc(O)cc(O)c2C(=O)O1,outcome,[1],inactive
same,outcome,[2],inactive
same,AC50,[3],11.7 µM (active)
same,outcome,[3],inactive
same,outcome,[4],inactive
same,AC50,[5],12.3 µM (active) and 15.8 µM (active)
same,outcome,[6],inactive
same,AC50,[7],11.7 µM (active)
same,outcome,[7],inactive
same,outcome,[8],inactive
same,AC50,[9],8.07 µM (active) and 12.3 µM (active)
N#CCCO,outcome,[1],inactive
Nc1ccc(Cl)cc1C(=O)c1ccccc1,outcome,[1],inactive
CC(=[OH+])/C=C(/C)[O-].CC(=[OH+])/C=C(/C)[O-].CC(=[OH+])/C=C(/C)[O-].[Al],outcome,[1],inactive
CCc1ccccc1N,outcome,[1],inactive
CCCCCCCCSC(=O)Oc1cc(Cl)nnc1-c1ccccc1,outcome,[1],inactive
same,outcome,[2],inactive
same,outcome,[3],inactive
same,AC50,[4],59.1 µM (active)
same,outcome,[5],inactive
same,outcome,[6],inactive
same,outcome,[7],inactive
same,outcome,[8],inactive
CCNc1nc(NC(C)(C)C)nc(SC)n1,outcome,[1],inactive
same,outcome,[2],inactive
same,outcome,[3],inactive
same,outcome,[4],inactive
same,outcome,[5],inactive
same,outcome,[6],inactive
same,outcome,[7],inactive
same,outcome,[8],inactive
same,outcome,[9],inactive
CC(C)C1CCC(Cc2ccc(Cl)cc2)C1(O)Cn1cncn1 (stereo unspecified),AC50,[1],33.2 µM (active)
same,outcome,[1],inactive
same,AC50,[2],53.1 µM (active)
same,AC50,[3],67.8 µM (active)
same,AC50,[5],85.6 µM (active)
same,AC50,[6],45.7 µM (active)
same,AC50,[7],82.8 µM (active)
same,AC50,[8],71.1 µM (active)
same,AC50,[9],88.7 µM (active)
Cc1cc(Cl)ccc1O[C@H](C)C(=O)O,outcome,[1],inactive
CNC,outcome,[1],inactive
same,outcome,[2],inactive
same,outcome,[3],inactive
same,outcome,[4],inactive
same,outcome,[5],inactive
same,outcome,[6],inactive
same,outcome,[7],inactive
same,outcome,[8],inactive
same,outcome,[9],inactive
Oc1c(I)cc(I)cc1I,outcome,[1],inactive
O=C(c1ccccc1)C(Cl)Cl,outcome,[1],inactive
CCOP(=S)(OCC)Oc1ccc(S(C)=O)cc1 (stereo unspecified),outcome,[1],inactive
ClC(Cl)=C(Cl)C(Cl)=C(Cl)Cl,outcome,[1],inactive
C[C@@H](Oc1ccc(Cl)cc1Cl)C(=O)O,outcome,[1],inactive
C=CC(=O)N(C)C,outcome,[1],inactive
O=C1C(Cl)=C(Cl)C(=O)c2ccccc21,outcome,[1],inactive
same,AC50,[2],15 µM (active)
same,outcome,[2],inactive
same,outcome,[3],inactive
same,AC50,[4],30.9 µM (active) and 46.2 µM (active)
same,AC50,[5],54.1 µM (active) and 67.3 µM (active)
same,AC50,[6],14.5 µM (active) and 14.4 µM (active)
same,AC50,[7],63.4 µM (active) and 19.6 µM (active)
same,AC50,[8],57.7 µM (active)
same,outcome,[8],inactive
same,AC50,[9],17.1 µM (active)
same,outcome,[9],inactive
CCN(CC)C(=O)Cl,outcome,[1],inactive
Fc1ccc(C2(Cn3cncn3)OC2c2ccccc2Cl)cc1 (stereo unspecified),outcome,[1],inactive
COc1ccc(OC)c(C=O)c1,outcome,[1],inactive
NC(=S)Nc1ccccc1,outcome,[1],inactive
